# “And” between values parts separate entries of the source, which are not always exact repeats. Identical values can stand only once. Records with an inconclusive call do not appear. Entries that show only a call come without a potency. Some compounds were tested as several samples or in several runs, with calls that do not always agree. The source made the active and inactive calls. Unless noted, the call rests on the fitted dose curve; in most records, active means well fitted curve in the direction sought with a large enough effect in the repeat runs; inconclusive means weak or mixed curves; inactive means no such curve, though single readings can be large; an effect the other way counts as inactive or inconclusive.
# Assays:
# [1] = Human pregnane X receptor (PXR) small molecule agonists, qHTS cell viability counter screen (AID 1346977); further: nearly all actives have a fitted effect of over 50% in size; further: potency means the concentration at half of the fitted maximal effect
# Procedure, shortened: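 Readout is CellTiter-Fluor fluorescence from PXR-Luc HepG2 cells. Plated cells rested 5hr, then were treated with compounds for 24hr at 37C and 5% CO2, with reagent present during the last hour.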
# [2] = Caspase-3/7 induction in HepG2 cells by small molecules, qHTS assay (AID 1346978); further: nearly all actives have a fitted effect of over 15% in size; further: potency means the concentration at half of the fitted maximal effect
# Procedure, shortened: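 Wild-type HepG2 cells (2,000/well) were settled 5 h at 37 C, 5% CO2, then exposed to compounds in DMSO for 17 h. Caspase-3/7 activity was read by luminescence 30 min after adding Caspase-Glo 3/7 reagent at room temperature.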
# [3] = Caspase-3/7 induction in CHO-K1 cells by small molecules, qHTS cell viability counter screen (AID 1346979); further: nearly all actives have a fitted effect of over 35% in size
# Procedure, shortened: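 To flag cytotoxic compounds, treated CHO-K1 wild-type cells were given CellTiter-Fluor at 16hr and read fluorescently after 1hr at 37C; the caspase-3/7 luminescence was measured in these same wells.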
# [4] = Caspase-3/7 induction in CHO-K1 cells by small molecules, qHTS assay (AID 1346980); further: nearly all actives have a fitted effect of over 15% in size
# Procedure, shortened: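 Wild-type cells were seeded at 1,500 per well and settled 5 hr at 37 C, 5% CO2, then exposed to DMSO-dissolved compounds for 17 hr. Caspase-Glo 3/7 reagent was added, and luminescence was read after 30min at room temperature.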
# [5] = Caspase-3/7 induction in HepG2 cells by small molecules, qHTS cell viability counter screen (AID 1346981); further: series mostly up to about 92 µM; nearly all actives have a fitted effect of over 30% in size
# Procedure, shortened: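 In this quantitative HTS counter screen, compounds delivered in DMSO were left on unmodified HepG2 cells for 16 hr at 37 C. Viability was then determined fluorometrically with CellTiter-Fluor, in parallel with caspase-3/7 induction in the same wells.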
# [6] = target: Nuclear receptor subfamily 1 group I member 2 (Homo sapiens) (UniProt O75469); experiment: Human pregnane X receptor (PXR) small molecule agonists, qHTS assay (AID 1346982); further: nearly all actives have a fitted effect of over 35% in size; further: potency means the concentration at half of the fitted maximal effect
# Chain of Nuclear receptor subfamily 1 group I member 2 (Homo sapiens) (O75469 whole entry, looked up): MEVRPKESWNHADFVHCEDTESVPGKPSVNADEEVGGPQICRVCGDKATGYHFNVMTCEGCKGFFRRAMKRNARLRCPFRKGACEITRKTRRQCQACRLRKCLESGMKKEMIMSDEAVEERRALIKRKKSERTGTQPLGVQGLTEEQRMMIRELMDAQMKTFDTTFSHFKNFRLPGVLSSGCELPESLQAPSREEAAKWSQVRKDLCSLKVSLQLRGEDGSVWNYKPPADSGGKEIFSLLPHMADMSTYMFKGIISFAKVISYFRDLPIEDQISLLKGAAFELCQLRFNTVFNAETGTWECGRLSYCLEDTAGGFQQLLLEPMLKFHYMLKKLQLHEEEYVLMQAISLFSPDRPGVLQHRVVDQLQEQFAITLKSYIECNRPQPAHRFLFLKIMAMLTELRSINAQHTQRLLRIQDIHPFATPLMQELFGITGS
# Procedure, shortened: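 Reporter HepG2 cells expressing PXR-Luc are cultured in charcoal-stripped FBS (5%), treated with compounds for 24 hr at 37 C, and assayed by ONE-Glo luminescence after 30 min at room temperature.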
# [7] = target: Cytochrome P450 2D6 (Homo sapiens) (UniProt P10635); experiment: Cytochrome P450 Family 2 Subfamily D Member 6 (CYP2D6) small molecule antagonists: luciferase reporter qHTS assay (AID 1671196); further: nearly all actives have a fitted effect of over 50% in size; further: potency means the concentration at half of the fitted maximal effect
# Chain of Cytochrome P450 2D6 (Homo sapiens) (P10635 whole entry, looked up): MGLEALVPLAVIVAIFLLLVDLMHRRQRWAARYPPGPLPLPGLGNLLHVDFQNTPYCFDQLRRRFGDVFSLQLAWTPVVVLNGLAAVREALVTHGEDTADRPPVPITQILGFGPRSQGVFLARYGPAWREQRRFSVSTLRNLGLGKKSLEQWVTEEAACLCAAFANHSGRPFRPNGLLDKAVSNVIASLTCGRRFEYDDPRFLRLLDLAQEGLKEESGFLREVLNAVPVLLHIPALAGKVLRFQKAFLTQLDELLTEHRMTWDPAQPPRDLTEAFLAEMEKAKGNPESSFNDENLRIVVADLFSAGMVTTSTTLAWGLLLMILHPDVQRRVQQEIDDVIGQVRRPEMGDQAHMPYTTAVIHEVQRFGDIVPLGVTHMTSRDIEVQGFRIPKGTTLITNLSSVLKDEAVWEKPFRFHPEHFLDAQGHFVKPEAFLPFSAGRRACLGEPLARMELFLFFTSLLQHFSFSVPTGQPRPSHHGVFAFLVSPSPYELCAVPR
# Procedure, shortened: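 Test chemicals meet CYP2D6 plus proluciferin substrate (10 min, RT); NADPH regenerating solution then drives turnover for 1 h. Detection reagent halts the reaction; luminescence measured after 20 min.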
# [8] = target: Cytochrome P450 2C19 (Homo sapiens) (UniProt P33261); experiment: Cytochrome P450 Family 2 Subfamily C Member 19 (CYP2C19) small molecule antagonists: luciferase reporter qHTS assay (AID 1671197); further: nearly all actives have a fitted effect of over 65% in size; further: potency means the concentration at half of the fitted maximal effect
# Chain of Cytochrome P450 2C19 (Homo sapiens) (P33261 whole entry, looked up): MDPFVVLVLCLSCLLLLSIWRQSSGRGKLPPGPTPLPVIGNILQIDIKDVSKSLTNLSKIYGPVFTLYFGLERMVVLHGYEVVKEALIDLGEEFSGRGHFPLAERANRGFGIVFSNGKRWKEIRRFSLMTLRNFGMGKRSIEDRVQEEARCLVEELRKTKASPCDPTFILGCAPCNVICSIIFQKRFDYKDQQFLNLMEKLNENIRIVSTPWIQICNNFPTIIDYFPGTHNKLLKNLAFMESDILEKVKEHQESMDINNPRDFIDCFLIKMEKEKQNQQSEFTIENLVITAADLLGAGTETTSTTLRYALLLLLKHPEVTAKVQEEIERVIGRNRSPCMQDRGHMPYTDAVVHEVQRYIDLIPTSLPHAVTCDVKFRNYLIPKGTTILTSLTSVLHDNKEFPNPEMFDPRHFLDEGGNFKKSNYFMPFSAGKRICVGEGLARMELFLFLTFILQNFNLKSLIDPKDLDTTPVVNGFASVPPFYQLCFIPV
# Procedure, shortened: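 Relative luminescence units recorded 20 min after the detection reagent stopped a 1 h, 37C CYP2C19 reaction on proluciferin substrate, which was started by NADPH regeneration following 10 min room-temperature compound preincubation; ketoconazole positive control.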
# [9] = target: Cytochrome P450 2C9 (Homo sapiens) (UniProt P11712); experiment: Cytochrome P450 Family 2 Subfamily C Member 9 (CYP2C9) small molecule antagonists: luciferase reporter qHTS assay (AID 1671198); further: nearly all actives have a fitted effect of over 50% in size; further: potency means the concentration at half of the fitted maximal effect
# Chain of Cytochrome P450 2C9 (Homo sapiens) (P11712 whole entry, looked up): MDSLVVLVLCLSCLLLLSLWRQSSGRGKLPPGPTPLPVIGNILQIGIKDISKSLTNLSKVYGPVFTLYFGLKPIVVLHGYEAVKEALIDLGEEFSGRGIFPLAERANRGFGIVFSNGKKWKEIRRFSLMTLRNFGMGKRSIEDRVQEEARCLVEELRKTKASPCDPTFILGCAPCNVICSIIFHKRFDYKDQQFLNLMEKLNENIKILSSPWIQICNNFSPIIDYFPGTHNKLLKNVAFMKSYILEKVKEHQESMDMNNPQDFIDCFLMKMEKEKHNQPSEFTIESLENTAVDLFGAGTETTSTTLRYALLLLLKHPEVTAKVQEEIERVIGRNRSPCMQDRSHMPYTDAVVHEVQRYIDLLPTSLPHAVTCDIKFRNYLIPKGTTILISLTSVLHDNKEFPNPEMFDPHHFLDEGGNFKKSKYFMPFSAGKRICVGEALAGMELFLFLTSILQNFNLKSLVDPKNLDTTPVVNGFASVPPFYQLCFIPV
# Procedure, shortened: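 CYP2C9 activity was measured with a P450-Glo proluciferin substrate. Enzyme–substrate mix was held with compound for 10 min at room temperature, then NADPH regeneration solution was added for 1 h at 37C. Luciferin product was read as luminescence.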
# [10] = target: Cytochrome P450 1A2 (Homo sapiens) (UniProt P05177); experiment: Cytochrome P450 Family 1 Subfamily A Member 2 (CYP1A2) small molecule antagonists: luciferase reporter qHTS assay (AID 1671199); further: nearly all actives have a fitted effect of over 50% in size; further: potency means the concentration at half of the fitted maximal effect
# Chain of Cytochrome P450 1A2 (Homo sapiens) (P05177 whole entry, looked up): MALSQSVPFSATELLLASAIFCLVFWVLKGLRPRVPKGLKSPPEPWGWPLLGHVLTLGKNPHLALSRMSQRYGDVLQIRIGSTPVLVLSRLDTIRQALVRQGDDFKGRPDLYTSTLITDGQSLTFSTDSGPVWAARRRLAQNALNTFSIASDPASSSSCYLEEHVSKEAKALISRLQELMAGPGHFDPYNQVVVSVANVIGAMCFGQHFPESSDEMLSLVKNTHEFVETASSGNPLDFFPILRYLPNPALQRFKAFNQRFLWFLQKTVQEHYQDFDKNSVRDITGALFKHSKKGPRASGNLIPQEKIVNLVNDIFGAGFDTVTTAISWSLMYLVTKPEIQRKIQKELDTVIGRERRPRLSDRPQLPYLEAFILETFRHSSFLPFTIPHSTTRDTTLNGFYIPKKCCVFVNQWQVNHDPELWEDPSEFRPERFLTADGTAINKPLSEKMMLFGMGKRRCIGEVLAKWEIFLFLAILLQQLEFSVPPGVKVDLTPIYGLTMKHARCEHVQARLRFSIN
# Procedure, shortened: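 Steps: enzyme-substrate mix dispensed; test compounds and furafylline control pinned in; 10 min room temperature; NADPH regeneration solution added, 1 h; reaction stopped with luciferin detection reagent; luminescence read after 20 min.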
# [11] = target: Voltage-gated inwardly rectifying potassium channel KCNH2 (Homo sapiens) (UniProt Q12809); experiment: Human Ether-a-go-go-Related Gene (hERG) channel small molecule antagonists: fluorescence cell-based qHTS assay (AID 1671200)
# Chain of Voltage-gated inwardly rectifying potassium channel KCNH2 (Homo sapiens) (Q12809 whole entry, looked up): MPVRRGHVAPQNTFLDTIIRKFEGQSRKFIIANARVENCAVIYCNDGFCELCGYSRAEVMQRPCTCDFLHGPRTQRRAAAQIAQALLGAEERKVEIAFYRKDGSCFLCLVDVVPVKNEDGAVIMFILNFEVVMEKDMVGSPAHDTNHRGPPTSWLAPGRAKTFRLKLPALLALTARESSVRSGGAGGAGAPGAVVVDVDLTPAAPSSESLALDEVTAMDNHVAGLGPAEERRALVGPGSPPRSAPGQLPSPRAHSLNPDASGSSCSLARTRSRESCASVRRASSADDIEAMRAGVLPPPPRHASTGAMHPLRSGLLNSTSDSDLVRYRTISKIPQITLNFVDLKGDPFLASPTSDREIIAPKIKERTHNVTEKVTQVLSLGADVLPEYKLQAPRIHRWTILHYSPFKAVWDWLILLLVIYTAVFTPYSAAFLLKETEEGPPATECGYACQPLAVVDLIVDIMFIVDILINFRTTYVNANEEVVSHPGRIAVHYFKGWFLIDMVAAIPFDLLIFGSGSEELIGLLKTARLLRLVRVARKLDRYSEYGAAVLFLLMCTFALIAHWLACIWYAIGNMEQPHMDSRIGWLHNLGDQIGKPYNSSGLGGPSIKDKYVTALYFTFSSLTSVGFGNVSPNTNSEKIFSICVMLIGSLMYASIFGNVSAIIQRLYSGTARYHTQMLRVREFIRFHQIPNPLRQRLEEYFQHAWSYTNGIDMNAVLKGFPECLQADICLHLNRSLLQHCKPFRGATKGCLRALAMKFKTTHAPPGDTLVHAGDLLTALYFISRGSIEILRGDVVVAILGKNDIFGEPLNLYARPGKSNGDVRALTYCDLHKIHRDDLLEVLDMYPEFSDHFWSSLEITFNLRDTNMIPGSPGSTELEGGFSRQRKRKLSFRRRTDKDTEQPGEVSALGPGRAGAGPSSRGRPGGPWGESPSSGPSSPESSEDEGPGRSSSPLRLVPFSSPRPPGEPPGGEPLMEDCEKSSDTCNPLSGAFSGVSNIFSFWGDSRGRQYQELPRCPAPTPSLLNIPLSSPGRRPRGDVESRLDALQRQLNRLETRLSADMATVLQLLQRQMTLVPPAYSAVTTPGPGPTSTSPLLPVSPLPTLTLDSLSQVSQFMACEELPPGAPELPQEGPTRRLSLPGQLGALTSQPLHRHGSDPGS
# Procedure, shortened: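 Measured: Tl+ flux via fluorescence (480/540 nm) in hERG-expressing U2OS cells after 1 h dye loading at room temperature.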
# [12] = target: Cytochrome P450 3A4 (Homo sapiens) (UniProt P08684); experiment: Cytochrome P450 Family 3 Subfamily A Member 4 (CYP3A4) small molecule antagonists: luciferase reporter qHTS assay (AID 1671201); further: nearly all actives have a fitted effect of over 50% in size; further: potency means the concentration at half of the fitted maximal effect
# Chain of Cytochrome P450 3A4 (Homo sapiens) (P08684 whole entry, looked up): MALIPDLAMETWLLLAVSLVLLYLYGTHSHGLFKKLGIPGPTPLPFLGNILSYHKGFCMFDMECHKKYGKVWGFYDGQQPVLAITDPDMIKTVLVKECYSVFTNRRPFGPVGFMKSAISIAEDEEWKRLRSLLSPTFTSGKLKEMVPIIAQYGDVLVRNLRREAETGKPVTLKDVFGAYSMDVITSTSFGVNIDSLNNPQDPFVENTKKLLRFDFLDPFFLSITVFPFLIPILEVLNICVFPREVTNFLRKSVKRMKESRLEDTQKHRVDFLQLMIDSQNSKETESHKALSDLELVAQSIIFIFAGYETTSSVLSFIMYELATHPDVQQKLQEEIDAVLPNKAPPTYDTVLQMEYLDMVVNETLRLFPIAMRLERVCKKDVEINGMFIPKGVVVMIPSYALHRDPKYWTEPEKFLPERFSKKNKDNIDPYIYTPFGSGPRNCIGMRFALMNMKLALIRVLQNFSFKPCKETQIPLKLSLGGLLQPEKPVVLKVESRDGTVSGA
# Procedure, shortened: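 Setup: enzyme-substrate mix, compound pin transfer, 10 min RT. Reaction: NADPH regeneration solution, 1 h RT. Readout: detection reagent stops turnover, luminescence measured after 20 min, expressed in relative luminescence units.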
# [13] = target: Nuclear receptor subfamily 1 group I member 2 (Rattus norvegicus) (UniProt Q9R1A7); experiment: Rat pregnane X receptor (rPXR) activation by small molecules, qHTS assay (AID 1346983); details: rPXR luciferase reporter cells, One-Glo luminescence, 24 h; stronger effect = higher value; further: nearly all actives have a fitted effect of over 20% in size
# Chain of Nuclear receptor subfamily 1 group I member 2 (Rattus norvegicus) (Q9R1A7 whole entry, looked up): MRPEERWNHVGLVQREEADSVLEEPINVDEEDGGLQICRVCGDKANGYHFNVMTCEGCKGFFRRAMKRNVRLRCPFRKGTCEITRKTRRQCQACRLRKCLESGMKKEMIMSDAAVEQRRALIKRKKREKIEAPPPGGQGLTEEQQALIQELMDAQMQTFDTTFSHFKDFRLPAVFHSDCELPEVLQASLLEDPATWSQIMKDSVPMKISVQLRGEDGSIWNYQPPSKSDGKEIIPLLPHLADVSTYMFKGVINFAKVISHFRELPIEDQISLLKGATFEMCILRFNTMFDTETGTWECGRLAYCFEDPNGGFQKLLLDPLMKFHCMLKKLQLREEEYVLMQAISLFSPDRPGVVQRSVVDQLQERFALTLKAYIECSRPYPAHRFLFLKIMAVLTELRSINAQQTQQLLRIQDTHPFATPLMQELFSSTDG
# Procedure, shortened: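 Cell-based rPXR luciferase reporter assay, 2,000 cells per well, rested 5hr at 37 C before compound addition in DMSO, then 24 hr at 37 C. One-Glo reagent was added and luminescence read after 30 min at room temperature.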
# [14] = target: Nuclear receptor subfamily 1 group I member 2 (Homo sapiens) (UniProt O75469); experiment: CYP3A4 induction through human pregnane X receptor (PXR) by small molecules, qHTS assay (AID 1346984); further: nearly all actives have a fitted effect of over 40% in size; further: potency means the concentration at half of the fitted maximal effect
# Procedure, shortened: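 Induction measured in HepG2-based DPX-2 cells co-expressing human PXR and a CYP3A4 promoter-driven luciferase. After a 24-hour compound exposure, cells received CYP3A4 luciferin substrate at 3uM final for 3 hours, and light output was then recorded.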
# [15] = target: Nuclear receptor subfamily 1 group I member 2 (Homo sapiens) (UniProt O75469); experiment: Human pregnane X receptor (PXR) activation by small molecules, qHTS assay (AID 1346985); further: nearly all actives have a fitted effect of over 40% in size
# Procedure, shortened: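 DPX-2 cells (HepG2 co-transfected with a PXR response element and a CYP3A4-promoter luciferase construct) were seeded at 2,000 per well, rested 5 hr at 37C, then exposed to DMSO-dissolved compounds for 24 hr. Activation was read as luciferase luminescence.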
# [16] = target: Thyrotropin-releasing hormone receptor (Homo sapiens) (UniProt P34981); experiment: qHTS assay to identify small molecule agonists of the thyrotropin-releasing hormone receptor (TRHR) signaling pathway (AID 1346891; calls by dose curve;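 further: HEK293 cells expressing TRHR with calcium dye readout; series mostly up to about 58 µM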)
# Chain of Thyrotropin-releasing hormone receptor (Homo sapiens) (P34981 whole entry, looked up): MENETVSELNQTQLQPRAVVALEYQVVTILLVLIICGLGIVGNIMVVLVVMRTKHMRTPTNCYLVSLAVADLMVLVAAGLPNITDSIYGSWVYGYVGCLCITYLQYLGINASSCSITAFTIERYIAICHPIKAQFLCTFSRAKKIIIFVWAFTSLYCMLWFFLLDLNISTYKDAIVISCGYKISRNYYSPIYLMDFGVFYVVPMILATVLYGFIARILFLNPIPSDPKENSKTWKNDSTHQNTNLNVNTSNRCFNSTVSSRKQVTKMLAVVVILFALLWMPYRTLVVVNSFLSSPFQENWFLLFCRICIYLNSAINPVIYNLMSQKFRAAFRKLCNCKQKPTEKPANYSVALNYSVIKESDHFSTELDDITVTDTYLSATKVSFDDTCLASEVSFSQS
# Procedure, shortened: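 In 1536-format, 1500 TRHR-Hek293 cells per well grew 18 h, took up calcium dye for 2 h at 37 °C, received compound, and were read kinetically; 15-point titrations, triplicates.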
Structure (SMILES),Potency [1],Potency [2],Potency [3],outcome [4],Potency [5],Potency [6],Potency [7],Potency [8],Potency [9],Potency [10],Potency [11],Potency [12],max activation [13],Potency [14],outcome [15],outcome [16]
Clc1ccccn1,inactive,inactive,inactive,inactive,inactive,inactive,inactive,inactive,inactive,inactive,inactive,inactive,,,,
O=C(O)c1cc2ccccc2cc1O,inactive,inactive,inactive,inactive,inactive,54.1 µM (active),inactive,35.3 µM (active) and 79.6 µM (active),62.8 µM (active) and 56.4 µM (active),39.9 µM (active),inactive,inactive,,,,
CC1(C)CC(N)CC(C)(CN)C1 (configuration not stated),inactive,inactive,inactive,inactive,inactive,,36.1 µM (active) and inactive,inactive,inactive,inactive,inactive,5.73 µM (active) and 4.48 µM (active),,,,
CC(=O)CCC=C(C)C,inactive,inactive,inactive,inactive,inactive,,inactive,inactive,inactive,inactive,inactive,inactive,,,,
O=C1C(c2[nH]c3ccccc3c2O)=Nc2ccccc21,inactive,inactive,inactive,inactive,inactive,inactive,inactive,inactive,inactive,inactive and 34.7 µM (active),inactive,inactive,3.64% (inactive),0.891 µM (active),inactive,
c1ccc(Oc2ccccc2)cc1,inactive,inactive,inactive,inactive,inactive,inactive,,inactive,inactive,inactive,inactive,inactive,,,,
N[C@H](Cc1c[nH]c2ccccc12)C(=O)O,inactive,,inactive,inactive,inactive,,inactive,inactive,inactive,,inactive,inactive,-2.63% (inactive),,inactive,inactive
CCCCCCC=O,inactive,,,inactive,inactive,,inactive and 17.8 µM (active),40.8 µM (active) and 39.9 µM (active),,inactive,inactive,inactive,,,,inactive
CC(CCl)OP(=O)(OC(C)CCl)OC(C)CCl (configuration not stated),inactive,inactive,inactive,inactive,inactive,36.3 µM (active),inactive,35.7 µM (active) and 21.1 µM (active),40 µM (active) and 59.5 µM (active),28.3 µM (active) and 14.9 µM (active),inactive,,,,,
CC(=O)CC(C)(C)O,inactive,inactive,inactive,inactive,inactive,inactive,inactive,40.6 µM (active) and inactive,inactive,inactive,inactive,inactive,,,,
CC(C)CC(=O)CC(C)CC(C)C (configuration not stated),inactive,,inactive,inactive,inactive,,inactive,79.2 µM (active) and inactive,inactive,inactive,inactive,inactive,,,,inactive
CCCCOC(=O)c1ccc(N)cc1,inactive,,inactive,inactive,inactive,,,,,,inactive,,,,,inactive
C=C(C)C(=O)OCC(C)C,39.8 µM (active) and inactive,55.2 µM (active) and inactive,,inactive,inactive,17.5 µM (active) and inactive,inactive,inactive,inactive,inactive,inactive,inactive,,,,
NCCN1CCNCC1,inactive,inactive,inactive,inactive,inactive,inactive,,inactive,inactive,inactive,inactive,inactive,,,,
COc1ccc(CCC(C)=O)cc1,inactive,inactive,inactive,inactive,inactive,inactive,inactive,28.3 µM (active) and inactive,inactive,22.4 µM (active) and 20.4 µM (active),inactive,inactive,,,,
CC(CCO)CC(C)(C)C (configuration not stated),inactive,inactive,inactive,inactive,inactive,inactive,inactive,inactive and 79.6 µM (active),,inactive,inactive,inactive,,,,
CNC(=O)Oc1ccc2c(c1)[C@]1(C)CCN(C)[C@@H]1N2C,inactive,,,inactive,inactive,,564 nM (active) and 977 nM (active),25.2 µM (active) and inactive,71 µM (active) and inactive,inactive,inactive,inactive,-1.54% (inactive),inactive,inactive,inactive
CN1C(=O)CC[C@H]1c1cccnc1,inactive,inactive,inactive,inactive,inactive,,,inactive,inactive,inactive,inactive,,-3.2% (inactive),,,
COc1ccc(C)cc1N,inactive,inactive,inactive,inactive,inactive,inactive,24.3 µM (active) and 25.2 µM (active),38.6 µM (active) and 35.6 µM (active),,28.3 µM (active),inactive,6.86 µM (active) and 20 µM (active),,,,
CC(C)OC(=O)COc1ccc(Cl)cc1Cl,inactive,inactive,inactive,inactive,inactive,,,11.1 µM (active) and 50.2 µM (active),35 µM (active) and 35.6 µM (active),6.23 µM (active) and 63.3 µM (active),inactive,inactive,,,,

# — PubChem BioAssay (Tox21)
